The source of these data is PubChem BioAssay (Tox21).

Records with an inconclusive call do not appear. Activity calls are given as the source filed them. The call rests on the fitted dose curve; in most records, active means well fitted cell-killing curve with a large enough effect in the repeat runs; inconclusive means weak or mixed curves, or effect the other way; inactive means no such curve, though single readings can be large or run the other way.
On the % scale 0 is the no-effect control and ±100 the full control effect.

The nature of the assay: qHTS assay to identify small molecule agonists of the estrogen receptor alpha (ER-alpha) signaling pathway in the presence of an antagonist - cell viability counter screen (AID 1259386). Further: nearly all actives have a fitted effect of over 30% in size. The settings on record: VM7Luc4E2 viability, CellTiter-Fluor fluorescence, 22 h; series mostly up to 92.4 µM. An excerpt: National Center for Advancing Translational Sciences [NCATS]
NIH Chemical Genomics Center [NCGC]
U.S. Environmental Protection Agency [EPA]
National Institutes of Environmental Health Sciences [NIEHS]
National Toxicology Program [NTP]
U.S. Food and Drug Administration [FDA]
Estrogen receptor (ER), a member of nuclear hormone receptor plays an important role in development, metabolic homeostasis and reproduction. Two subtypes of ER, ER-alpha and ER-beta, have similar expression patterns with some uniqueness in both types. Endocrine disrupting chemicals (EDCs) and their interactions with steroid hormone receptors like ER causes disruption of normal endocrine function. Therefore, it is important to understand the effect of environmental chemicals in ER signaling pathway. For identifying ER agonists, VM7Luc4E2 cell line has been used in the current assay.
VM7Luc4E2 cell line (provided by Denison MS, University of California) endogenously expresses full-length ER-alpha and is stably transfected with a plasmid containing four estrogen responsive elements (ERE) upstream of a luciferase reporter gene. This current screening for measuring luciferase reporter gene activity using VM7Luc4E2 cells against Tox21 10K library collection is a confirmation study on agonist mode screening in presence of ER-antagonist (ICI-182,780) at 10.0nM final concentration. The cytotoxicity of the compounds was tested in parallel by measuring the cell viability using CellTiter-Fluor assay system (Promega, Madison, WI) in the same wells.
Tox21 Assay Protocol Summary:
VM7Luc4E2 cells were cultured in phenol red free assay medium containing 10% charcoal stripped FBS for 5 days prior to the assay. The cells were dispensed at 4,000 cells in 4uL of assay medium per well into white wall/solid-bottom 1536-well plates (Corning Life Sciences, Corning, NY) using a Multidrop Combi (Thermo Fisher Scientific Inc., Waltham, MA) dispenser. After the assay plates were incubated at 37C and 5% CO2 for 24hr, 1uL of 10.0nM (final concentration) ICI-182,780 or assay buffer was added using two separate tips of Flying Reagent Dispenser (FRD, Aurora Discovery, San Diego, CA). Then 23nL of compounds dissolved in DMSO at 15 concentrations and positive controls or DMSO only was transferred to the assay plates by a Pintool station (Wako, San Diego, CA). The assay plates were incubated at 37C and 5% CO2 for 22hr. After 21hr incubation at 37C, 1uL/well CellTiter-Fluor reagent (Promega Corporation, Madison, WI) was added to each well using FRD and after 1hr incubation at 37C and 5% CO2, the fluorescence signal was measured on ViewLux plate reader (PerkinElmer, Shelton, CT).
Regarding `OCC(CO)(CO)COCC(CO)(CO)CO`, the result was inactive.
In the case of `COCc1ccc(COC)cc1`, the result was inactive.
For the compound `NS(=O)(=O)c1cc2c(cc1C(F)(F)F)NC(Cc1ccccc1)NS2(=O)=O` (stereo not given), the outcome was inactive.
With `CC(C)(C)OC(=O)N1C[C@@H](F)C[C@H]1C(=O)O`, the result was inactive.
As for `c1ccc(SCCSc2ccccc2)cc1`, the outcome was inactive.
Regarding `C#CC(O)C(CC)CCCC` (stereo not given), the outcome was inactive.
Turning to `O=C1OC(=O)c2cc([N+](=O)[O-])ccc21`, the outcome was inactive.
On to `O=C1CC2(CCCC2)CC(=O)N1`, for which the outcome was inactive.
On to `CCCCNc1ccccc1`, for which the outcome was inactive.
Take `COCCOC(=O)CC#N`: the result was inactive.
Same read-out and setting: to `Cc1ncc(CSSCc2cnc(C)c(O)c2CO)c(CO)c1O` belongs “inactive”; to `CC1=CC(C)C(C=O)C(C)C1` (stereo not given), “inactive”.
For `COc1cc(CCC(C)=O)ccc1O`, the result was inactive.
Still for that read-out and setting: to `C[C@H](O)C(=O)Nc1c(I)c(C(=O)NC(CO)CO)c(I)c(C(=O)NC(CO)CO)c1I` belongs “inactive”.
Consider `C=CCn1c(=O)n([C@@H]2O[C@H](CO)[C@@H](O)[C@H]2O)c2nc(N)[nH]c(=O)c21`, for which the result was inactive.
Turning to `OC[C@H]1O[C@@H]2O[C@H]3[C@H](O)[C@@H](O)[C@@H](O[C@H]4[C@H](O)[C@@H](O)[C@@H](O[C@H]5[C@H](O)[C@@H](O)[C@@H](O[C@H]6[C@H](O)[C@@H](O)[C@@H](O[C@H]7[C@H](O)[C@@H](O)[C@@H](O[C@H]8[C@H](O)[C@@H](O)[C@@H](O[C@H]9[C@H](O)[C@@H](O)[C@@H](O[C@H]1[C@H](O)[C@H]2O)O[C@@H]9CO)O[C@@H]8CO)O[C@@H]7CO)O[C@@H]6CO)O[C@@H]5CO)O[C@@H]4CO)O[C@@H]3CO`, the outcome was inactive.
Regarding `CCCCCCOC(=O)c1ccccc1O`, the outcome was inactive.
Regarding `CC(=O)N[C@@H](CCC(N)=O)C(=O)O`, the outcome was inactive.
Turning to `C1C2OC2C2C1C1CC2C2OC12` (stereo not given), the outcome was inactive.
Regarding `O=C(O)C1CCC1`, the outcome was inactive.
Same read-out and setting: with `CC(C)[C@H](N)C(=O)OCCOCn1cnc2c(=O)[nH]c(N)nc21` the entry was “inactive”; with `CSc1nc(NC2CC2)nc(NC(C)(C)C)n1`, “inactive”.
As for `CCCC(=O)O[C@]1(C(=O)CCl)[C@@H](C)C[C@H]2[C@@H]3CCC4=CC(=O)C=C[C@]4(C)[C@@]3(F)C(=O)C[C@@]21C`, the outcome was inactive.
For `CC(=O)O[C@H](CC(=O)[O-])C[N+](C)(C)C`, the result was inactive.
With `Nc1nc(F)nc2c1ncn2[C@@H]1O[C@H](CO)[C@@H](O)[C@@H]1O`, the result was inactive.
In the case of `C=CC(=O)OCCCCCC`, the result was inactive.
On to `CC(C)COC(=O)C(C)C`, for which the result was inactive.
For the compound `CC(C)=CCC/C(C)=C/C(=O)O`, the result was inactive.
For the compound `C=C(C)C(=O)OCCCCCCCCCCCCCCCCCC`, the activity change, negative = cytotoxicity is -3.47% [at 19 µM] (inactive).
With `Cc1c(F)cc2c(=O)c(C(=O)O)cn3c2c1CCC3C` (stereo not given), the outcome was inactive.
Take `CN(C)C(=O)C(CCN1CCC(O)(c2ccc(Cl)cc2)CC1)(c1ccccc1)c1ccccc1`: the result was inactive.
As to `NC1CCN(c2cccc(Cl)n2)CC1`, the result was inactive.
As to `O=C(O)C(O)[C@H](O)[C@@H](O)[C@H](O)[C@H](O)CO` (stereo not given in full), the result was inactive.
For the compound `CCCCCCC(=O)OCC`, the outcome was inactive.
As to `Cc1ccc(N)cc1[N+](=O)[O-]`, the outcome was inactive.
As for `O=C(O)c1ccccc1-c1ccc(C(F)(F)F)cc1`, the outcome was inactive.
On the same count and under the same terms, to `OCc1ccccn1` belongs “inactive”.
`CCCc1ccc(N)cc1`: the outcome was inactive.
Same read-out and setting: to `CCCC=O` belongs “inactive”; to `COC[C@H](c1ccc(C(F)(F)F)cc1)N1CCN(C2(C)CCN(C(=O)c3c(C)ncnc3C)CC2)C[C@H]1C`, “inactive”.
